Shown are actives, neighbours in structure and some others; about 1% of the full set was active somewhere.
BLM helicase inh-1 – inhibitors of human Bloom syndrome helicase BLM | recombinant BLM DNA unwinding, fluorescence dequenching | Potency, µM (highest dose often 56.1 µM), most hits filed as inhibitors | actives 0.2% (n = 350,000) | AID 2528; note: nearly all actives have a fitted effect of over 35% in size
WRN helicase inh-1 – inhibitors of human WRN helicase; Q14191; WRN helicase unwinding, fluorescent forked duplex, kinetic; Potency, µM (top dose mostly 114 µM), most hits filed as inhibitors; actives 0.46% (n = 360,000); note: nearly all actives have a fitted effect of over 55% in size
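Fluorescence dequenching readout, ex 525 nm/em 598 nm, kinetic mode: forked duplex DNA (100 nM final) with adjacent fluorophore and quencher unwound by WRN (20 nM final) with 2 mM ATP. Compound preincubation 15 min, room temperature.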
RECQ1 inh-1 – inhibitors of human RECQ1 DNA helicase | P46063 | RECQ1 DNA unwinding, red fluorescence kinetic read | Potency, µM (highest dose often 57.3 µM), hits mostly inhibitors | actives 0.54% (n = 240,000); note: nearly all actives have a fitted effect of over 30% in size
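50 nM RECQ1T1 preincubated 15 min with compound in Tris pH 8.0 buffer with MgCl2, DTT, Tween-20 and 2.5 ug/ml poly(dI-dC); started with 200 nM TAMRA/BHQ-2 forked duplex and 2 mM ATP. Unwinding read as fluorescence (525/598 nm), two reads 2 h apart.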
L3MBTL1 inh-1 – inhibitors of human L3MBTL1 | actives 0.66% (n = 230,000) | Potency, µM (top dose mostly 57.1 µM), usual class: inhibitors | Q9Y468 | AID 485360 | AlphaScreen L3MBTL1–H3K9me1 peptide binding; note: nearly all actives have a fitted effect of over 60% in size
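AlphaScreen proximity signal between nickel-chelate acceptor and streptavidin donor beads (final 10 ug/mL) reports binding of 50 nM L3MBTL1 to 75 nM biotin-H3 K9me1 peptide; complex incubated with compounds 30 min at room temperature; cefsulodin titration as control.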
APE1 inh – blocks human APE1 abasic DNA cleavage; recombinant APE1, TAMRA/BHQ-2 abasic DNA cleavage fluorescence; Potency, µM (series often up to 65.8 µM), usual class: inhibitors; actives 0.35% (n = 350,000); P27695; note: nearly all actives have a fitted effect of over 55% in size
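Readout is kinetic fluorescence (ex 525, em 598 nm) from cleavage of 50 nM TAMRA/BHQ-2 THF abasic duplex by 0.75 nM APE1, compound added 15 min beforehand at RT.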
FEN1 inh – inhibitors of human flap endonuclease 1; Potency, µM (series often up to 114 µM), actives largely listed as inhibitors; P39748; actives 0.35% (n = 390,000); Recombinant FEN1 flap cleavage, fluorescence, 15 min; note: nearly all actives have a fitted effect of over 65% in size
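Read-out was taken twice, immediately and after 15 min, following addition of 50 nM substrate to 10 nM FEN1 that had sat with test compound for 15 min at room temperature. Curves came from a four-parameter Hill model.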
RECQ1 inh conf – confirmation of human RECQ1 helicase inhibitors. Potency, µM (series often up to 229 µM), actives largely listed as inhibitors. shares compounds with RECQ1 inh-1. RECQ1 helicase DNA unwinding, fluorescence. actives 28% (n = 610). AID 2708; note: nearly all actives have a fitted effect of over 45% in size
ADP FP counter – ADP displacement flagged in RECQ1 inhibitor counter-screen; shares compounds with RECQ1 inh-1; ADP fluorescence polarization displacement counterscreen; Potency, µM (doses to about 228 µM), hits mostly inhibitors; actives 27% (n = 530); AID 2711; note: nearly all actives have a fitted effect of over 45% in size
RECQ1 inh-2 – RECQ1 helicase inhibition confirmed, round 2. shares compounds with RECQ1 inh-1. recombinant RECQ1 DNA unwinding, red fluorescence. Potency, µM (doses to about 119 µM), actives largely listed as inhibitors. actives 15% (n = 1,100); note: nearly all actives have a fitted effect of over 50% in size
L3MBTL1 inh-2 – L3MBTL1 binding inhibition validated. Potency, µM, most hits filed as inhibitors. actives 91% (n = 500). shares compounds with L3MBTL1 inh-1. L3MBTL1 methyl-lysine binding inhibition, biochemical qHTS; note: nearly all actives have a fitted effect of over 70% in size
L3MBTL1 ctr – interferes with AlphaScreen signal in L3MBTL1 counterscreen; 500 tested, under 10 active; AlphaScreen counterscreen, signal inhibition; Potency, µM (doses to about 57.1 µM), usual class: inhibitors; shares compounds with L3MBTL1 inh-1
WRN helicase inh-2 – WRN helicase inhibition, cherry-pick retest; Potency, µM (series often up to 57.1 µM), most hits filed as inhibitors; shares compounds with WRN helicase inh-1; AID 720497; WRN helicase DNA unwinding, fluorescence kinetic; actives 63% (n = 610); note: nearly all actives have a fitted effect of over 65% in size
TO displacement – counter-screen for WRN helicase inhibitors: DNA binding; shares compounds with WRN helicase inh-1; actives 10% (n = 610); thiazole orange DNA binding displacement, fluorescence; Potency, µM (series often up to 57.1 µM), usual class: inhibitors; AID 720499;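 note: drop in dye fluorescence marks compound binding to DNA; nearly all actives have a fitted effect of over 60% in size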
BLM helicase inh-2 – BLM helicase inhibition, WRN selectivity check; Recombinant BLM helicase DNA unwinding, red fluorescence; shares compounds with WRN helicase inh-1; Potency, µM (titrated, usually from 57.1 µM), actives largely listed as inhibitors; actives 60% (n = 610); note: nearly all actives have a fitted effect of over 60% in size
Large screens that a line does not name were inactive (follow-up assays come after a bar, where shown). Calls come from the whole dose curve; as a rule, active = well fitted curve in the direction sought with a large enough effect; inconclusive = small, poorly fitted or top-dose-only effect, or another doubt; inactive = no such curve, though single readings can be large; an effect the other way counts as inactive or inconclusive.

Cc1nn(CCc2nc(-c3ccco3)cs2)c2[nH]c(=O)cc(C(F)(F)F)c12	BLM helicase inh-1 inconclusive, WRN helicase inh-1 35µM, RECQ1 inh-1 14µM, L3MBTL1 inh-1 35µM, APE1 inh inconclusive, FEN1 inh inconclusive | RECQ1 inh conf inconclusive | ADP FP counter inconclusive | RECQ1 inh-2 inconclusive | L3MBTL1 inh-2 21 | L3MBTL1 ctr inactive | WRN helicase inh-2 inconclusive | TO displacement inactive | BLM helicase inh-2 22µM
COc1cc(/C=C2\CCc3c2nc2ccccc2c3C(=O)O)cc(OC)c1OC	BLM helicase inh-1 14µM, WRN helicase inh-1 32µM, RECQ1 inh-1 10µM, L3MBTL1 inh-1 4µM, APE1 inh 25µM, FEN1 inh 50µM | RECQ1 inh conf 22µM | ADP FP counter inactive | RECQ1 inh-2 inconclusive | L3MBTL1 inh-2 1.5 | L3MBTL1 ctr inactive | WRN helicase inh-2 19µM | TO displacement inconclusive | BLM helicase inh-2 19µM
CC[C@@H](C)[C@H](N)C(=O)O	none (no result: BLM helicase inh-1, WRN helicase inh-1, RECQ1 inh-1, L3MBTL1 inh-1, FEN1 inh)
O=C(CSc1n[nH]c(-c2ccccc2)n1)c1ccc(O)c(O)c1	WRN helicase inh-1 16µM, RECQ1 inh-1 20µM, L3MBTL1 inh-1 inconclusive, APE1 inh inconclusive | RECQ1 inh-2 inconclusive | WRN helicase inh-2 19µM | TO displacement inactive | BLM helicase inh-2 19µM
O=C(Nc1ccc(Cl)cc1)c1ccc2c(c1)S(=O)(=O)c1ccccc1C2=O	none (no result: BLM helicase inh-1, RECQ1 inh-1, L3MBTL1 inh-1, APE1 inh)
Cc1cc(C)c2nc(-c3ccccn3)cc(C(=O)Nc3ccc(S(=O)(=O)Nc4onc(C)c4C)cc3)c2c1	BLM helicase inh-1 inconclusive, WRN helicase inh-1 40µM, RECQ1 inh-1 inconclusive, L3MBTL1 inh-1 inconclusive, APE1 inh inconclusive, FEN1 inh inconclusive | RECQ1 inh-2 inconclusive | WRN helicase inh-2 15µM | TO displacement inconclusive | BLM helicase inh-2 6.8µM
Cc1nc2ccc(NC(=S)N3CCCC3)cc2nc1C	none
CCc1cc(=O)oc2cc(C)c(CN3CCCCC3)c(O)c12	BLM helicase inh-1 18µM, WRN helicase inh-1 25µM, RECQ1 inh-1 10µM, L3MBTL1 inh-1 13µM, APE1 inh 22µM, FEN1 inh 50µM | RECQ1 inh conf inconclusive | ADP FP counter 63µM | RECQ1 inh-2 inactive | WRN helicase inh-2 inconclusive | TO displacement inactive | BLM helicase inh-2 inconclusive
O=C1NC(=Nc2ccc(O)cc2)S/C1=C\C=C\c1ccco1	WRN helicase inh-1 inconclusive, RECQ1 inh-1 inconclusive, L3MBTL1 inh-1 16µM, APE1 inh inconclusive | RECQ1 inh-2 inconclusive | L3MBTL1 inh-2 13 | L3MBTL1 ctr inactive | WRN helicase inh-2 19µM | TO displacement inconclusive | BLM helicase inh-2 22µM
